A selection: hits, their analogues and other compounds. The true share with any hit is near 10%.
HPGD inh = qHTS Assay for Inhibitors of HPGD (15-Hydroxyprostaglandin Dehydrogenase); 15-hydroxyprostaglandin dehydrogenase [NAD(+)] (Homo sapiens), P15428; Potency, µM, usual class: inhibitors; purified HPGD, NADH fluorescence kinetic, PGE2 substrate; AID 894, 2007; 150,000 tested, 4.3% active
Target sequence (P15428 whole entry, looked up): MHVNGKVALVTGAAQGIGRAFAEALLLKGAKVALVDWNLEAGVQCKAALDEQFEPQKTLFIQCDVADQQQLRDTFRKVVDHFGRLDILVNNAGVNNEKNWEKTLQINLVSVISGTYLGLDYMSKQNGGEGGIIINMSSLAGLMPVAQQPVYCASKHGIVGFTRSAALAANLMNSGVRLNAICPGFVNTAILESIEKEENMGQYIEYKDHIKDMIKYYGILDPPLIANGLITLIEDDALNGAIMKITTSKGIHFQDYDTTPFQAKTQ
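NADH formation kinetics: reaction with 30 uM PGE2 and 1 mM NAD+ (final), 20 nM enzyme, Tris-HCl pH 8 with Tween 20, after 15 min compound preincubation at room temperature. Fluorescence change, last versus first of five reads.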
PNC inhibitor = High Content Assay for Compounds that inhibit the Assembly of the Perinucleolar Compartment; PC3M PTB-GFP, PNC prevalence imaging, 16 h; stronger effect = lower value; activity change (PNC), negative = inhibition, % at 10 µM; 140,000 tested, 3.1% active;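 active = readout at or below -70, meaning at least 70% loss of cells showing the perinucleolar compartment, a nuclear body marking cancer cells; inconclusive = readout between -30 and a set limit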
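PC3M cells stably expressing PTB-GFP, 750–1000 cells/well, treated 16 h at 37 °C with compound (23 nl of library stock), in duplicate. After paraformaldehyde fixation and Hoechst stain, imaged at 20x; PNC prevalence scored by image analysis.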
ALOX12 inhib = qHTS Assay for Inhibitors of 12-hLO (12-human lipoxygenase); purified 12-hLO, xylenol orange hydroperoxide absorbance; Potency, µM (titrated, usually from 57.1 µM), actives largely listed as inhibitors; 150,000 tested, 0.12% active; AID 1452, 2008; active = well fitted inhibition curve with a large enough effect; inconclusive = small, poorly fitted or top-dose-only effect; note: nearly all actives have a fitted effect of over 55% in size
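Hydroperoxide output read as Fe(III)-xylenol orange absorbance, 573-to-405 nm ratio, after 30 min reaction with 40 uM arachidonic acid. Enzyme: 150 nM purified human 12hLO, 15 min compound preincubation; 25 mM Hepes pH 7.0, room temperature.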
LMNA splice mod = qHTS Assay for Modulators of Lamin A Splicing. AID 1487, 2009. 200,000 tested, 0.01% active. HeLa LMNA splicing GFP/RFP minigene ratio, 48 h. Potency, µM (highest dose often 46.1 µM), usual class: inhibitors; active = well fitted inhibition curve with a large enough effect in the signal ratio, with a control signal flat, not every such curve was filed as active; inconclusive = small, poorly fitted or top-dose-only effect, or effect the other way, or a change in a side signal; the % refers to the signal ratio
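S3 HeLa cells stably expressing lamin A-EGFP splicing minigene plus DsRed2, 600 cells/well, 48 h compound exposure at 37C. Laser-scanning cytometry; analysed as GFP (500-530 nm)/RFP (575-640 nm) total intensity ratio; 0.5% DMSO vehicle.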
ALDH1A1 inh = qHTS Assay for Inhibitors of Aldehyde Dehydrogenase 1 (ALDH1A1); Aldehyde dehydrogenase 1A1 (Homo sapiens), P00352; Purified ALDH1A1, NADH fluorescence, propionaldehyde substrate; Potency, µM (titrated, usually from 75.3 µM), actives largely listed as inhibitors; 220,000 tested, 7.3% active
Target sequence (P00352 whole entry, looked up): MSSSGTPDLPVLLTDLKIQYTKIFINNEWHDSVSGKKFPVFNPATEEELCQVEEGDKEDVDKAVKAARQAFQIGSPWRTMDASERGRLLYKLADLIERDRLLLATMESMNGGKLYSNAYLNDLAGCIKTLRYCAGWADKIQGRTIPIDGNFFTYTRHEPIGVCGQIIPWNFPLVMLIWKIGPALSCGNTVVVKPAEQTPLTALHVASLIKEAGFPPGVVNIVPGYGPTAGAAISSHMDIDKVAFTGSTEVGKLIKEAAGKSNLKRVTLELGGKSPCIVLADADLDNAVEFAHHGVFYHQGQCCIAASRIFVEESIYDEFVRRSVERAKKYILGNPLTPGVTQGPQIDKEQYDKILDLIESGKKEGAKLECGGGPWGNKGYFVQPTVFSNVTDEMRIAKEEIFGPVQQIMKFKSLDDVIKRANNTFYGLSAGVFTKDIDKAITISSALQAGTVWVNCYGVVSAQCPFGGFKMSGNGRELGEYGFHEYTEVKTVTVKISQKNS
Hits are given with their value; . = inactive; ? = inconclusive; / = not tested or not shown; [ ] = another dose, or the depositor's remark. Unless noted, calls come from the whole dose curve; as a rule, active = well fitted inhibition curve with a large enough effect (not every such curve was filed as active); inconclusive = small, poorly fitted or top-dose-only effect, or another doubt; inactive = no such curve, though single readings can be large or run the other way.

SMILES | HPGD inh | PNC inhibitor | ALOX12 inhib | LMNA splice mod | ALDH1A1 inh
O=C(CSc1nc2ccccc2o1)N1CCN(C(=O)c2ccco2)CC1 | . | . | . | . | 13µM
CCCCOc1ccc(C)cc1CN(CCO)CCO | . | ? | . | . | .
Cc1ccc(N2C(=O)CS(=O)(=O)C23C(=O)N(Cc2ccc(Cl)cc2)c2ccccc23)cc1C (centres undefined) | / | / | / | . | /
Cc1nnc(NC(=O)C2CCN(c3nnnn3-c3ccccc3)CC2)s1 | . | . | . | . | 20µM
CC(=O)/C(=C\c1ccccc1F)C(=O)c1ccccc1 | . | / | .[11.4 µM] | / | .[13.5 µM]
O=C(CSc1n[nH]c(-c2cccs2)n1)N1CCCc2ccccc21 | 6.31µM | . | . | . | .
Cc1ccc(C)c(N2C(=O)c3cc(N4CCOCC4)c([N+](=O)[O-])cc3C2=O)c1 | . | ? | . | . | .
O=C(N/N=C/c1ccco1)c1cccc(N2Cc3ccccc3C2)c1 | / | / | / | / | 20µM
O=C1CC(NCC2CCCO2)C(=O)N1c1ccc(Cl)cc1 (centres undefined) | / | / | / | . | ?
CCOc1ccc(-c2nnc(SCC(=O)NCCC(C)C)nc2-c2ccc(OCC)c(OC)c2)cc1OC | / | / | / | . | /
O=C(CCNc1cccc(F)c1)c1cccc([N+](=O)[O-])c1 | / | / | / | ? | 0.63µM
O=C(NCc1ccc2c(c1)CCN2C(=O)c1ccncc1)c1ccccc1Cl | / | / | / | . | /
Fc1ccccc1C(c1nnnn1C1CCCC1)N1CCN(Cc2ccccc2)CC1 (centres undefined) | . | . | . | . | ?
NC(=O)C[C@H](N)C(N)=O | . | / | .[11.4 µM] | / | .[13.5 µM]
CN(C)c1ccc(NC(=O)COC(=O)CCC(=O)c2ccc(F)cc2)cc1 | . | . | . | . | 10µM
Cc1cc(C)c(N(C(=O)CN2C(=O)c3ccccc3S2(=O)=O)C(C(=O)NCC2CCCO2)c2ccc(F)cc2)c(C)c1 (centres undefined) | . | . | . | . | .
Cc1sc(NC(=O)c2ccccc2)c(C(=O)c2ccccc2)c1C | 3.5µM | . | . | ? | 5µM
CC(=O)c1c(C)cc(C)c(CSc2nc(C)cc(=O)[nH]2)c1C | ? | -112 | . | ? | .
CCOC(=O)c1c(C)oc2c1c1c(c3ccccc32)OCN(Cc2cccnc2)C1 | . | . | ? | ? | 0.2µM
Cc1cc(C)c2c(=O)[nH]n(C(C)C)c2n1 | . | ? | . | . | ?
C/C(Cl)=C/Cn1c(SC(C)C)nc2c1c(=O)[nH]c(=O)n2C | ? | . | . | . | 5µM
CCOc1cc(C2CC(=O)Nc3c2c(=O)nc(SCc2cccc(Cl)c2)n3C)ccc1O (centres undefined) | / | / | / | . | /
O=C(Cc1ccccc1)c1nc2ccccc2s1 | 22µM | . | . | . | .
CCCNC(=O)N(C)c1nncnc1C(=O)NC | . | -100 | . | . | .
COC(=O)c1ccc(CSc2n[nH]c(-c3ccccc3)n2)o1 | / | / | / | / | .
SMILES | HPGD inh | PNC inhibitor | ALOX12 inhib | LMNA splice mod | ALDH1A1 inh
O=[N+]([O-])c1ccccc1CNC1CCCCCC1 | / | / | / | . | 14µM
COc1cc([C@H]2[C@@H]3CCCC[C@]3(O)CCN2CC(=O)Nc2ccc(C)cc2)ccc1O | . | -100 | . | . | .
O=C1C(NS(=O)(=O)c2cccs2)=C(N2CCN(c3cccc(Cl)c3)CC2)C(=O)c2ccccc21 | . | . | . | ? | 3.16µM
CC1(C)CC(CCC(=O)NC(=S)Nc2ccccc2Cl)C(=O)O1 (centres undefined) | / | / | / | / | 13µM
Cc1ccc(C)c(S(=O)(=O)N=Nc2c(O)[nH]c3ccccc23)c1 | / | / | / | / | 10µM
COC(=O)c1ccc(C(NC(=O)OCc2ccccc2)/C(=C/[C@@H](C)C(=O)N[C@@H](CO)Cc2ccccc2)c2cccnc2)cc1 (some centres undefined) | . | / | . | / | .
COC(=O)COc1cc(Br)c(/C=C2/SC(=O)N(CC(=O)N3CCCC3)C2=O)cc1OC | . | . | . | . | 20µM
Clc1ccc2[nH]c3c(NCCCN4CCOCC4)ncnc3c2c1 | ? | . | . | ? | ?
COCCSc1nc2c([nH]c3ccccc32)c(=O)n1-c1ccc(OC)c(OC)c1 | / | / | / | . | /
N=c1oc2ccc3ccccc3c2cc1-c1nnc2n1CCCCC2 | ? | -114 | . | . | ?
Cc1ccc2occ(C(c3nnnn3C3CCCC3)N3CCN(C(=O)c4ccco4)CC3)c(=O)c2c1 (centres undefined) | . | . | . | . | 1.1µM
O=C(CSc1nc2ccccc2s1)N/N=C/c1ccc(C(=O)O)cc1 | / | / | / | / | .
O=C(C1CCCN(S(=O)(=O)c2cnc[nH]2)C1)N(CCc1ccccc1)Cc1ccccc1 (centres undefined) | . | . | . | . | 11µM
S=c1[nH]nc(-c2cccnc2)n1/N=C/c1cccs1 | . | . | . | . | ?
N#CC1=C(N)Oc2cc(N)ccc2C1c1cccnc1 (centres undefined) | . | . | . | . | .
O=C(COC(=O)/C=C/c1ccco1)NCc1ccccc1 | / | / | / | . | .
Oc1ccc(O)c(-c2cnns2)c1 | 1.4µM | . | . | . | ?
O=C(NNC(=S)Nc1ccc(F)cc1)C1CC1c1ccc(Cl)cc1 (centres undefined) | 15.8µM | . | . | . | .
CN(C)CCCN1c2ccccc2C(C)(C)c2ccccc21 | . | / | .[11.4 µM] | . | .[13.5 µM]
CCCCc1cc2c(cn1)=C(OC(=O)c1ccco1)C(C)(OC(=O)CC)C(=O)C=2 (centres undefined) | . | / | .[11.4 µM] | .[9.22 µM] | 2µM
COc1ccc(S(=O)(=O)N(CCc2ccccc2)CC(N)=O)cc1 | / | / | / | / | 7.9µM
CC(=O)NC(=S)Nc1ccc(NC(=O)COc2ccc(C(C)C)cc2)cc1 | . | . | . | . | ?
O=C(COc1ccccc1-c1ccccc1)NN=C1CCCC1 | / | / | / | / | 11µM
O=C1CC(N2CCN(c3nc4ccccc4s3)CC2)C(=O)N1c1ccc(F)cc1 (centres undefined) | . | . | . | . | .
Cc1nc2c(sc3nc4c(cc32)COC(C)(C)C4)c(=O)n1Cc1ccccc1 | . | . | . | . | ?
SMILES | HPGD inh | PNC inhibitor | ALOX12 inhib | LMNA splice mod | ALDH1A1 inh
COCCn1c(SCC(=O)c2ccc3c(c2)OCCO3)nnc1-c1ccco1 | . | . | . | . | ?
O=[N+]([O-])c1cccc(-c2nc(N3CCOCC3)c3ccccc3n2)c1 | / | / | / | / | 7.9µM
COc1ccc(NC(=S)NCc2ccc(S(N)(=O)=O)cc2)c(OC)c1 | 14µM | . | . | . | ?
CCOC(=O)OCC1OC(c2ccccc2)C=CC1OC(=O)OCC (centres undefined) | / | / | / | / | .[13.5 µM]
Cc1cccc(/N=C/c2nc(-c3ccccc3Br)oc2O)n1 | / | / | / | / | 3.5µM
Cc1ccc(N2C(=O)C3C(C2=O)C(C(=O)c2ccc(Cl)cc2)N2CCCC32)cc1 (centres undefined) | . | ? | ? | . | ?
CCc1c(O)nc(SCC(=O)Nc2ccc(C)cc2)n(C2CCCCC2)c1=O | . | . | . | ? | 20µM
Cc1cc(C(=O)CSc2nnnn2C)c(C)n1Cc1ccco1 | / | / | / | / | 28µM
Cc1cc(C(C)(C)C)cc(S(=O)(=O)Nc2cccc(C(=O)O)c2)c1C | . | ? | . | . | ?
Cc1ccc2nc(N(Cc3cccnc3)C(=O)c3ccco3)sc2c1 | / | / | / | . | /
O=C(O)c1ccc2c(=O)n(-c3ccc(F)cc3)c(=S)[nH]c2c1 | / | / | / | / | .
COc1ccc(C(=O)NNC(=O)C(C)NC(=O)c2ccccc2NC(=O)c2ccco2)cc1 (centres undefined) | . | -93 | . | . | .

Screens (PubChem BioAssay)
